Bioassay records deposited in PubChem by National Center for Advancing Translational Sciences (NCATS).
Hits are enriched below; roughly 19% of the tested compounds scored in any of these assays.
IL1B secr inh: qHTS for Inhibitors of Inflammasome Signaling: IL-1-beta AlphaLISA Primary Screen; THP-1 LPS/ATP IL-1B secretion, AlphaLISA, 16 h; stronger effect = lower value; activity change, % at 57.5 µM; 360,000 compounds, 4.7% hits; AID 743279, 2014; in the data active = activity change below about -50%; inconclusive = mostly about -30% to -49%
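THP-1 cells pretreated 1 hr with compounds (up to 57.5 uM final), then stimulated with LPS (250 ng/mL final) plus ATP (1.25 mM final); secreted IL-1B measured by AlphaLISA after 16 hr, decreased signal indicating inhibition.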
TDP1 cell noCPT: qHTS for Inhibitors of human tyrosyl-DNA phosphodiesterase 1 (TDP1): qHTS in cells in absence of CPT. Potency, µM (doses to about 46.2 µM), without a hit: at the highest dose activity change, negative = growth inhibition, hits mostly inhibitors. 420,000 compounds, 15% hits. AID 686978, 2013. DT40 Tdp1-/- hTDP1 cells, no CPT, ATP luminescence, 48 h; note: potency is the fitted concentration of half-maximal effect; nearly all actives have a fitted effect of over 55% in size
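A cellular qHTS used chicken DT40 cells lacking endogenous Tdp1 but carrying stably transfected human TDP1. Compounds were applied without camptothecin, and cell growth kinetics were judged by ATP-dependent luminescence after ≥48 hr.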
ELG1 DNA repair: qHTS screen for small molecules that inhibit ELG1-dependent DNA repair in human embryonic kidney (HEK293T) cells expressing luciferase-tagged ELG1; Potency, µM (series often up to 46.1 µM), inactives show at the highest dose activity change, negative = inhibition, most hits filed as inhibitors; 330,000 compounds, 2.3% hits; HEK293T ELG1-luciferase reporter, luminescence, 16 h; DNA damage induced by 5-fluorouridine; note: potency is the fitted concentration of half-maximal effect; nearly all actives have a fitted effect of over 55% in size
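Luminescence from the luciferase reporter, measured 30 min after ONE-Glo reagent at room temperature, was the read-out. Beforehand, 2,000 cells per well were exposed for 16 hr at 37 °C to 5-fluorouridine together with compound or vehicle.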
TDP1 cell CPT: qHTS for Inhibitors of human tyrosyl-DNA phosphodiesterase 1 (TDP1): qHTS in cells in presence of CPT; 420,000 compounds, 12% hits; AID 686979, 2013; Potency, µM (top dose mostly 46.2 µM), for inactives: at the top dose activity change, negative = growth inhibition, actives largely listed as inhibitors; chicken DT40 Tdp1-/-;hTDP1 cells + 20 nM CPT, ATP luminescence, 48 h; note: potency is the fitted concentration of half-maximal effect; nearly all actives have a fitted effect of over 55% in size
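Chicken DT40 Tdp1-/- cells complemented with human TDP1, 400 cells/well, exposed to compounds plus 20 nM camptothecin for at least 48 h at 37 C; viability read as ATP content by CellTiter-Glo luminescence.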
HT1080-NT tox: qHTS for induction of synthetic lethality in tumor cells producing 2HG: qHTS for the HT-1080-NT fibrosarcoma cell line | HT-1080-NT fibrosarcoma viability, CellTiter-Glo ATP luminescence, 48 h | Potency, µM (doses to about 46.1 µM), inactives show at the highest dose activity, negative = less viability, hits mostly cytotoxic | 360,000 compounds, 1.6% hits | AID 686970, 2013;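 note: NT is the 2HG producing partner of a matched IDH1 knockdown line; potency is the fitted concentration of half-maximal effect; 0% = DMSO-treated cells and -100% = media-only wells without cells; nearly all actives have a fitted effect of over 55% in size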
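Read-out is CellTiter-Glo luminescence after 10 minutes at room temperature, following 48 hours' compound treatment of HT-1080-NT cells (750 cells/well, RPMI, 5% FBS, 37 degrees C).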
HT1080 IDH1KD tx: qHTS for induction of synthetic lethality in tumor cells producing 2HG: qHTS for the HT-1080-IDH1KD cell line; HT-1080 IDH1 knockdown viability, ATP luminescence, 48 h; Potency, µM (series often up to 46.1 µM), inactives show at the top dose activity, negative = toxicity, hits mostly cytotoxic; 360,000 compounds, 2% hits;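 note: potency is the fitted concentration of half-maximal effect; 0% = DMSO wells and -100% = cell-free medium wells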
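Cytotoxicity counter-line: IDH1KD HT-1080, 48 h, CellTiter-Glo. Curves classed by r2, magnitude and activity.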
Numbers without * were called inactive; ? = inconclusive; nt = not tested or not shown. Unless noted, calls come from the whole dose curve; as a rule, active = well fitted curve in the direction sought with a large enough effect; inconclusive = small, poorly fitted or top-dose-only effect, or another doubt; inactive = no such curve, though single readings can be large; an effect the other way counts as inactive or inconclusive. Unless noted, % is set by controls: 0 for no effect and ±100 for the full control effect.

SMILES | IL1B secr inh | TDP1 cell noCPT | ELG1 DNA repair | TDP1 cell CPT | HT1080-NT tox | HT1080 IDH1KD tx
Cc1ccc(Oc2ccccc2/C=N/O)cc1 | -16 | 21µM* | -16% | 12µM* | -3% | -2%
CCOc1ccc2nc(NC(=O)c3ccc(OCC4CCCO4)cc3)sc2c1 (stereo not drawn) | -19 | 5.8µM* | ? | 4.1µM* | ? | ?
CCCNC(=O)c1ccc(N2CCC3(CC2)CC(c2ccccc2)=NO3)c(N)c1 | 0 | ? | -17% | ? | -11% | -1%
CCCCc1ccc(NC(=O)N2CCN(c3cc(C)nc4ccccc34)CC2)c(C)c1 | -67* | ? | ? | ? | ? | -28%
O=C(NCCN1CCOCC1)c1ccc2c(c1)N(Cc1ccccc1)CCS2 | -2 | ? | -3% | ? | -2% | -2%
CS(=O)(=O)N(CC(=O)N1CCN(c2cccc(Cl)c2)CC1)c1cccc(F)c1 | -18 | 16µM* | -6% | ? | -6% | -1%
O=C(NCc1ccc(Cl)cc1)C1CCN(c2nnc(N3CCCC3=O)s2)CC1 | 3 | 10% | 20% | 18% | 11% | 3%
CC1CCN(CCCCOc2ccccc2F)CC1 | -6 | 15µM* | 2% | ? | 16% | 13%
CCCNC(=O)c1cc(C2CCCCN2C(=O)c2cccs2)on1 (stereo not drawn) | 14 | 3% | nt | ? | 3% | 0%
CCOC(=O)C1=C(COC(=O)c2ccc(OC)c(S(=O)(=O)N3CCOCC3)c2)NC(=O)NC1C (stereo not drawn) | -23 | 13% | nt | -10% | 0% | 3%
CCOC(=O)c1[nH]c(C)c(C(=O)c2cc(F)ccc2F)c1C | 54 | 0.82µM* | 29% | 0.82µM* | 0.71µM* | 0.45µM*
CCOC(=O)CC1CCCCN1C(=O)c1ccc2oc(CCc3ccccc3)nc2c1 (stereo not drawn) | 22 | 15µM* | 25% | 21µM* | -13% | -17%
CCN(c1ccccc1)S(=O)(=O)c1ccc(OC)c(NC(=O)C2CCC2)c1 | -5 | ? | -4% | ? | -11% | ?
Cc1ccc(Nc2nc(N3CCOCC3)c3ccccc3n2)cc1 | -104* | 21µM* | ? | 21µM* | ? | -25%
CCc1ccccc1NC(=O)N1CC(C)Sc2ccccc21 (stereo not drawn) | nt | ? | nt | 21µM* | nt | nt
O=C(CCN1CCCCCC1)c1ccccc1 | -3 | 3.7µM* | 16% | 3.3µM* | 12% | 3%
Cc1cccc(-n2ncc3c(NC(C)C)ncnc32)c1 | -23 | ? | ? | ? | -6% | -1%
CC(C)NC(NC(=O)/C=C/c1ccccc1)C(Cl)(Cl)Cl (stereo not drawn) | -10 | ? | 4% | -3% | -9% | -21%
COc1ccc(CCNC(=O)c2cnc3sc(N4CCCC4)nn3c2=O)cc1OC | nt | 23µM* | nt | ? | nt | nt
COc1cccc(OC)c1OCCCCc1c(C)n[nH]c1C | 2 | ? | -13% | 26µM* | 1% | -3%
O=C(Nc1ccc2c(c1)OCCO2)C(c1ccccc1F)n1c(=O)c(-c2ccco2)nc2ccccc21 (stereo not drawn) | -14 | ? | nt | 8.2µM* | -3% | -5%
CCOC(=O)C1(Cc2cccc(OC)c2)CCN(Cc2cccc(OC)c2O)CC1 | ? | 21µM* | ? | 23µM* | ? | ?
CCN1C=C(Cc2ccccc2C)C2=C(C1)C(c1ccccc1C)C(C#N)=C(N)O2 (stereo not drawn) | ? | 21µM* | ? | 16µM* | ? | ?
CCN(CC)CCCNC(=O)c1cc2c(Cl)nc3ccccc3c2s1 | ? | ? | 0% | 18µM* | ? | ?
C/C=C/c1ccc(OCCCN2C(=O)NC(C)(C)C2=O)c(OC)c1 | 0 | -25% | 23% | -24% | -23% | -25%
SMILES | IL1B secr inh | TDP1 cell noCPT | ELG1 DNA repair | TDP1 cell CPT | HT1080-NT tox | HT1080 IDH1KD tx
N#Cc1ccc(S(=O)(=O)N2CCN(C(=O)c3cn(-c4ccccc4)nc3-c3cccnc3)CC2)cc1 | -9 | -6% | nt | 2% | -7% | 2%
CC(C)n1cnc2cc(NCc3nc4ccccc4n3C)ccc21 | -9 | -14% | ? | -10% | -14% | -8%
COC(=O)c1c(C)[nH]c(C=O)c1-c1ccccc1 | 20 | ? | ? | 7% | -7% | -2%
Clc1ccc2c(ccc[n+]2CCc2ccccc2)c1 | nt | ? | nt | -30% | nt | nt
CCOC(=O)C1(Cc2cccc(OC)c2)CCN(Cc2ccon2)CC1 | 8 | 1% | -8% | ? | 3% | 5%
CCc1ccc(C2C(C#N)=C(N)N(N(C)C)C3=C2C(=O)CCC3)cc1 (stereo not drawn) | -4 | -2% | ? | -19% | -4% | -8%
CCN1C(=O)[C@@H]2[C@@H](c3ccc(-c4ccc5c(c4)OCO5)c(OC)c3)N3CCC[C@@]3(C(=O)OC)[C@@H]2C1=O | 3 | ? | -8% | -10% | 6% | 3%
COC(=O)[C@]1(C)CCC[C@]2(C)c3ccc(C(C)C)cc3C(=O)CC12 (stereo partly drawn) | nt | 23µM* | nt | ? | nt | nt
COc1ccc(-c2csc(NC(=O)CCn3cnc4ccccc4c3=O)n2)cc1OC | ? | 18µM* | 7.3µM* | ? | -6% | -2%
CC(CNC(=O)c1cccnc1)NC(=O)c1cccnc1 (stereo not drawn) | nt | -2% | nt | 3% | nt | nt
